The source of these data is PubChem BioAssay (NCATS).

Assay [1] addresses Alpha-galactosidase A (Homo sapiens) (UniProt P06280). Put plainly: Counterscreen for Glucocerebrosidase Inhibitors: qHTS Assay for Human alpha-Galactosidase at pH 4.5 (AID 992). Further: 0% is about no effect. Particulars: purified enzyme, fluorogenic substrate; series mostly up to 76.9 µM. Summed up:
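Each compound is preincubated briefly with 2 nM enzyme before substrate addition (80 uM); plates then sit 20 min at ambient temperature, are quenched with 1M NaOH/1M glycine, and read fluorometrically.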
Background: The purpose of a counterscreen is to sort out artefacts and off-target activity.

The target of assay [2] is alpha-glucosidase (Oryza sativa, rice) (UniProt Q653V4). Put plainly: Counterscreen for Glucocerebrosidase Inhibitors: qHTS Assay for Rice alpha-Glucosidase at pH 5.0 (AID 997).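 Further: 0% = full activity with enzyme and -100% = basal without enzyme.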 Particulars: rice alpha-glucosidase enzyme activity; series mostly up to 76.9 µM. The method, boiled down:
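Endpoint fluorogenic assay at pH 5.0: compounds (0.7 nM to 77 uM) titrated against 4 nM rice enzyme and 400 uM 4-MU-alpha-glucoside for 20 min at room temperature; NaOH/glycine stop, read ex 365/em 440 nm, Hill-fitted AC50.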

A short description of assay [3]: Validation of Assay for Modulators of Lamin A Splicing (AID 1459; active means well fitted curve in the direction sought with a large enough effect in the signal ratio; the % refers to the signal ratio;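 further: cells exposed to compound for two days before reading; 0% is about no effect; ratio rise marks activators and ratio drop marks inhibitors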). Particulars: Lamin A splicing dual RFP/GFP fluorescence reporter; series mostly up to 9.22 µM. Summed up:
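Dual-reporter HeLa S3 line (lamin A-EGFP minigene, DsRed2) treated with compounds 48 hrs, 0.5% DMSO final. Endpoint: EGFP/DsRed2 total intensity ratio from laser-scanning microplate cytometry.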

A short description of assay [4]: qHTS Assay for Lipid Storage Modulators (AID 1519; calls by dose curve; on activity change, negative = inhibition: on the % scale 0 is the no-effect control and ±100 the full control effect). Particulars: Drosophila S3 cells, BODIPY lipid droplet/cell ratio, laser cytometry, cells loaded with oleic acid. The method, boiled down:
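Cells seeded at 5,000 per well were treated with compounds over a concentration series and loaded with oleic acid (400 uM, as added). Lipid droplet fluorescence (488 nm excitation, 500-530 nm channel) was read by laser-scanning cytometry and normalized to 20 uM Triacsin C.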

The target in assay [5] is DNA repair nuclease/redox regulator APEX1 (Homo sapiens) (UniProt P27695). Put plainly: qHTS Validation Assay for Inhibitors of the Human Apurinic/apyrimidinic Endonuclease 1 (APE1) (AID 1705;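 further: TAMRA fluorescence gain over two minutes as APE1 cuts a quenched THF abasic duplex; on the % scale 0 is the no-effect control and ±100 the full control effect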). Particulars: purified APE1 endonuclease activity, fluorescence, titration; series mostly up to 57.1 µM. The method, boiled down:
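Substrate: 50 nM final fluorophore/quencher THF-abasic duplex. Enzyme preincubated with compounds 15 min, RT. Progress derived from fluorescence difference, third minus first kinetic read.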
For orientation: Quantitative high-throughput screening tests each substance at several concentrations.

Assay [6] is described as follows: Counterscreen for APE1 Inhibitors: Fluorescent Dye Displacement Validation Assay (AID 1707).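 Further: plate controls were ThO with dsDNA and no compound for no effect and ThO without dsDNA for full effect.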 Particulars: fluorescent dye displacement from DNA; series mostly up to 57.1 µM. Summed up: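 Loss of Thiazole Orange fluorescence marks promiscuous DNA binders. The dye (250 nM) is mixed with 50 nM abasic-site dsDNA in pH7.5 Tris buffer containing MgCl2, then compounds are added and emission is read once.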

Assay [7] addresses Endonuclease 4 (Escherichia coli (strain K12)) (UniProt P0A6C1). Put plainly: Counterscreen for APE1 Inhibitors: qHTS Validation Assay for Inhibitors of Endonuclease IV (AID 1708). Further: on the % scale 0 is the no-effect control and ±100 the full control effect. Particulars: E. coli endonuclease IV, DNA cleavage fluorescence; series mostly up to 57.1 µM. The method, boiled down: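 Incision of a double-stranded 50 nM TAMRA/BHQ-2 abasic substrate was followed kinetically (525/598 nm, reads every 60 s) after 15 min enzyme–compound preincubation with 2 nM EndoIV in pH 7.5 Tris buffer with MgCl2, DTT and Tween-20; concentration-response format.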

A short description of assay [8]: qHTS for differential inhibitors of proliferation of Plasmodium falciparum line 7G8 (AID 1815).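 Further: parasite growth measured after three days of incubation.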 Further: potency means the concentration at half of the fitted maximal effect.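 On activity change, negative = inhibition: plate controls were vehicle wells for no effect and reference inhibitor wells for full effect.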 The settings on record: Plasmodium falciparum 7G8 proliferation inhibition; series mostly up to 28.7 µM.
A short description of assay [9]: qHTS for differential inhibitors of proliferation of Plasmodium falciparum line GB4 (AID 1816).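 Further: parasite growth measured after 72 h incubation.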 Further: potency means the concentration at half of the fitted maximal effect.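 On activity change, negative = inhibition: 0% = vehicle DMSO and -100% = reference inhibitor.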 Particulars: Potency: Plasmodium falciparum GB4 proliferation inhibition; series mostly up to 28.7 µM.
A short description of assay [10]: qHTS for differential inhibitors of proliferation of Plasmodium falciparum line 3D7 (AID 1876). Further: potency means the concentration at half of the fitted maximal effect. The settings on record: P. falciparum 3D7 proliferation inhibition; series mostly up to 28.7 µM.
Where [11] appears, read: measured here: cell count channel max response.
Setting [12] is: measured here: lipid channel max response.

The structures appear in SMILES notation. Several values for one entry are separate records, joined by “and”; a condition that tells them apart may be missing. Equal entries are not always repeated. Inconclusive results are not listed. Activity calls are given as the source filed them. Unless noted, the call rests on the fitted dose curve; in most records, active means well fitted curve in the direction sought with a large enough effect; inconclusive means small, poorly fitted or top-dose-only effect, or another doubt; inactive means no such curve, though single readings can be large; an effect the other way counts as inactive or inconclusive.

Sequence of DNA repair nuclease/redox regulator APEX1 (Homo sapiens) (P27695 whole entry, looked up): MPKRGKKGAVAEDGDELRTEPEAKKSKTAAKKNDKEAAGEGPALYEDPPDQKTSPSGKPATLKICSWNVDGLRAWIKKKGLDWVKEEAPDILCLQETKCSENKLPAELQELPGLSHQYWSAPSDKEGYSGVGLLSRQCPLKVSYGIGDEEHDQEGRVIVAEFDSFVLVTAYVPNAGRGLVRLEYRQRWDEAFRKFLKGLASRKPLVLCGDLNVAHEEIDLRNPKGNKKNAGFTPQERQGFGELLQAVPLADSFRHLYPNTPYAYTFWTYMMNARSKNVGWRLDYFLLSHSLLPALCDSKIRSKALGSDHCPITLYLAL
Sequence of Alpha-galactosidase A (Homo sapiens) (P06280 whole entry, looked up): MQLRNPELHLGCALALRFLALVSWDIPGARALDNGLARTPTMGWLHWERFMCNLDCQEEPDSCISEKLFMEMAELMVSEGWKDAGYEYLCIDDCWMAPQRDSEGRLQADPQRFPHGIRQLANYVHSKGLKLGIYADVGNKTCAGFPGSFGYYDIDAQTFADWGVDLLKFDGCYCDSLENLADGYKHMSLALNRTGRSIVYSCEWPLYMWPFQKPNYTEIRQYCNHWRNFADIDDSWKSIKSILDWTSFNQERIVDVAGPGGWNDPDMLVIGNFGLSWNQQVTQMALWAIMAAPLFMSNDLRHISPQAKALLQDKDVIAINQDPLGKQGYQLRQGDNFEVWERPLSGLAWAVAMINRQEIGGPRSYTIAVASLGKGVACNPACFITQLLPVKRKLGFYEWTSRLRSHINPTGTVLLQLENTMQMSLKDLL

Regarding `CCCn1c(=O)[nH]c(=O)c2[nH]cnc21`, the compound was classed as inactive in [1], in [2], in assay [3], in [6] and in assay [7]. In addition, the activity change, negative = inhibition in assay [4] (at 57.5 µM (top of the series)) was -0.904% (inactive). Besides, the max response in assay [4] (setting [11]) was 29.5%; in assay [4] (setting [12]) it was 25.8%. Besides, the Potency result in [5], in [8], in [9] and in assay [10] was “inactive” in each case.
`CC(C)COC(=O)OCN1C(=O)CN(CCN2CC(=O)N(COC(=O)OCC(C)C)C(=O)C2)CC1=O`: the call in assay [1], in [2], in [3], in assay [6] and in assay [7] was inactive. Besides, in assay [4] (at 57.5 µM (top of the series)), the activity change, negative = inhibition is 1.23% (inactive). Moreover, the max response in assay [4] (setting [11]) was 3.57%; in [4] (setting [12]), 4.19%. In addition, the Potency entry in assay [8], in assay [9] and in [10] was “inactive” throughout.
Take `CCCCOc1ccc(C(=O)CCN2CCCCC2)cc1`: in assay [4] (at 57.5 µM (top of the series)), the activity change, negative = inhibition was -7.63% (inactive). Also, the max response in assay [4] (setting [11]) was found to be 0.252%; in [4] (setting [12]) it was 0.832%.
In the case of `CC(=O)c1ccc2c(c1)N(CCCN1CCC(CCO)CC1)c1ccccc1S2`, the activity change, negative = inhibition in assay [4] (at 25.7 µM (top of the series)) was -1.72% (inactive). The max response in assay [4] (setting [11]) is -5%; in assay [4] (setting [12]), -2.93%.
For `CC(C)(CO)[C@@H](O)C(=O)NCCCO`, in assay [4] (at 57.5 µM (top of the series)), the activity change, negative = inhibition was 2.51% (inactive). The max response is 21.8% in [4] (setting [11]) and 22.3% in assay [4] (setting [12]).
As for `CN1CCN(CCCN2c3ccccc3Sc3ccc(S(=O)(=O)N(C)C)cc32)CC1`, in assay [4] (at 25.7 µM (top of the series)), the activity change, negative = inhibition is -2.96% (inactive). Further, the figures for the max response in [4] (setting [11]) and in assay [4] (setting [12]) were -3.59% and -5.35%, respectively.
For `CC(CCc1ccccc1)NCC(O)c1ccc(O)c(C(N)=O)c1` (configuration not stated), the outcome in assay [3], in [6] and in [7] was inactive. Further, the activity change, negative = inhibition in assay [4] (at 57.5 µM (top of the series)) was 1.59% (inactive) and 2.63% (inactive). Also, the max response in assay [4] (setting [11]) was 0.538% and 18.3%; in [4] (setting [12]), 3.22% and 11.8%. In addition, the Potency result in [5] was “inactive”. The Potency in assay [8] is 7.94 µM (active); in [9] it was 10 µM (active); in assay [10] it was 10 µM (active).
For `CC(O)(P(=O)(O)O)P(=O)(O)O`, in [4] (at 25.7 µM (top of the series)), the activity change, negative = inhibition was 2.54% (inactive). For the same compound, the figures for the max response in assay [4] (setting [11]) and in assay [4] (setting [12]) were -3.25% and -0.531%, respectively.
In the case of `CCN(CC)CCOC(=O)C(c1ccccc1)C1CCCCC1` (configuration not stated), in assay [4] (at 57.5 µM (top of the series)), the activity change, negative = inhibition was -0.866% (inactive). The figures for the max response in [4] (setting [11]) and in assay [4] (setting [12]) were 11.2% and 13.6%, respectively.
Regarding `CCC(NC(C)C)C(O)c1ccc(O)c(O)c1` (configuration not stated), the compound was classed as inactive in [3], in assay [6] and in [7]. For the same compound, the activity change, negative = inhibition in assay [4] (at 57.5 µM (top of the series)) was 1.71% (inactive). Moreover, the max response came out at 7.27% in assay [4] (setting [11]) and 6.31% in [4] (setting [12]). In addition, the Potency entry in assay [5] is “inactive”. Moreover, the values for the Potency in [8], in assay [9] and in assay [10] were 11.2 µM (active), 12.6 µM (active) and 12.6 µM (active), respectively.
On to `CCN(CCCCOC(=O)c1ccc(OC)c(OC)c1)C(C)Cc1ccc(OC)cc1` (configuration not stated), for which, in assay [4] (at 57.5 µM (top of the series)), the activity change, negative = inhibition is 3.28% (inactive). Moreover, the max response in assay [4] (setting [11]) was 17.5%; in assay [4] (setting [12]) it was 26.2%.
On to `C[C@H](O)C(=O)Nc1c(I)c(C(=O)NC(CO)CO)c(I)c(C(=O)NC(CO)CO)c1I`, for which the activity change, negative = inhibition in assay [4] (at 25.7 µM (top of the series)) was -3.5% (inactive). For the same compound, the max response in assay [4] (setting [11]) was -8.47%; in assay [4] (setting [12]) it was -9.62%.
